Results as given in PubChem BioAssay (NCI).
About 83,000 compounds went through this panel and 20% of them were active in at least one assay; those are over-represented in the sample as a whole.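 The endpoint reported here, percent growth, reads 100 for growth as untreated, 0 for no net growth and -100 for all cells dead.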 Active and inactive are the calls of the source. The calls were made as follows: active = growth percent below 10; inactive = the rest.

What was measured:
Test in all cases: NCI-60 one-dose screen, 48 h (100 = growth as untreated, 0 = no growth, -100 = all killed)
Conditions in all cases: 10 µM unless noted
[1] = system: SK-MEL-2 melanoma
[2] = system: EKVX NSCLC
[3] = system: SN12C renal
[4] = system: UO-31 renal
[5] = system: TK-10 renal
[6] = system: ACHN renal
[7] = system: A498 renal
[8] = system: CCRF-CEM leukemia
[9] = system: MOLT-4 leukemia
[10] = system: SR leukemia
[11] = system: RPMI-8226 leukemia
[12] = system: OVCAR-8 ovarian
[13] = system: OVCAR-5 ovarian
[14] = system: OVCAR-4 ovarian
[15] = system: SK-OV-3 ovarian
[16] = system: IGROV1 ovarian
[17] = system: OVCAR-3 ovarian
[18] = system: HS 578T breast
[19] = system: NCI/ADR-RES ovarian
[20] = system: T-47D breast

Measured: growth

COCCc1n(Cc2ccc3ccccc3c2)c2ccccc2[n+]1Cc1ccc2ccccc2c1
inactive: [6] 20.3% | [19] 84.4%
active: [1] -61.6% | [2] 4.7% | [3] -68% | [4] -18.7% | [5] -80.9% | [7] -19.1% | [8] -9.95% | [9] -43.4% | [10] -57% | [11] -52.7% | [12] -54.6% | [13] -2.95% | [14] -4.37% | [15] -14.6% | [16] -63.4% | [17] -72.8% | [18] -6.4% | [20] -16.7%

CSc1nc(-c2ccc(F)cc2)c(C#N)c(N2CCOCC2)n1
inactive: [1] 101% | [2] 88.6% | [3] 98.8% | [4] 80.3% | [5] 104% | [6] 90.1% | [7] 74.4% | [8] 81% | [9] 86.5% | [10] 85.9% | [11] 89.2% | [12] 92.9% | [13] 89.2% | [14] 90.6% | [15] 97.3% | [16] 92% | [17] 98.1% | [18] 91.4% | [19] 97.5% | [20] 79.7%

CN1CCN(S(=O)(=O)O[C@@H]2C(=O)N(c3cc4c5ccccc5ccc4c4ccccc34)[C@H]2c2ccc(F)cn2)CC1
inactive: [1] 92.8% | [2] 85% | [3] 92.2% | [4] 66.6% | [5] 94.6% | [6] 92.1% | [7] 80.4% | [8] 74.8% | [9] 66.6% | [10] 52.5% | [11] 79.7% | [12] 85.7% | [13] 108% | [14] 99.1% | [15] 97.9% | [16] 87.8% | [17] 88.4% | [18] 84.1% | [19] 92.2% | [20] 78.9%

N#CC(C#N)=C1NC(c2ccccc2)=C(c2ccccc2)C(c2ccccc2Cl)=C1C#N
inactive: [1] 94.8% | [2] 97.6% | [3] 111% | [4] 96.8% | [5] 80.7% | [6] 110% | [7] 113% | [8] 96.2% | [9] 81.5% | [10] 109% | [11] 113% | [12] 88.1% | [13] 105% | [14] 117% | [15] 103% | [16] 108% | [17] 108% | [18] 120% | [19] 96% | [20] 102%

COc1ccc2c(c1)/C(=C1\S/C(=N/c3nnc(C)s3)NC1=O)C(=O)N2Cc1ccc(Cl)cc1
inactive: [1] 43.4% | [2] 38.8% | [3] 51.6% | [4] 57.7% | [5] 58.4% | [6] 55.3% | [8] 31.7% | [9] 24.6% | [10] 55.7% | [11] 40.3% | [12] 52.2% | [13] 90.5% | [14] 44.7% | [15] 70% | [16] 41.9% | [17] 42.2% | [18] 55.1% | [19] 32% | [20] 42%
active: [7] -4.96%

Cc1c(O)c(=O)ccn1-c1nc2ccccc2s1
inactive: [1] 90.5% | [2] 45.3% | [3] 98.9% | [4] 47.6% | [5] 91.2% | [6] 60.6% | [7] 95.8% | [8] 82.7% | [9] 103% | [10] 91.3% | [11] 96.8% | [12] 85.4% | [13] 98.7% | [14] 97.7% | [15] 99% | [16] 109% | [17] 100% | [18] 95% | [19] 57.1% | [20] 92.4%

CCc1n(Cc2ccc3ccccc3c2)c2ccccc2[n+]1Cc1ccc2ccccc2c1
inactive: [1] 71.6% | [2] 76.7% | [3] 65.2% | [4] 87.2% | [5] 75.5% | [6] 96.5% | [7] 87.6% | [8] 63.5% | [9] 73.4% | [10] 28.4% | [11] 13.5% | [12] 55.1% | [13] 75.7% | [14] 18.3% | [15] 83% | [16] 45.8% | [17] 34.3% | [18] 82.7% | [19] 105% | [20] 25.4%

Nc1ccc(C2=NN(C(=O)c3cc(-c4ccc(Cl)cc4)nc4ccccc34)C(c3ccc(Cl)cc3)C2)cc1 (stereo not given)
active: [17] 8.07%
inactive: [1] 34.7% | [2] 42.8% | [3] 56.5% | [4] 47.6% | [5] 55.3% | [6] 54.4% | [7] 31.1% | [8] 17.8% | [9] 42.6% | [10] 25.7% | [11] 10.4% | [12] 32.1% | [13] 81.3% | [14] 72.4% | [15] 31.7% | [16] 49.2% | [18] 41.8% | [19] 12.4% | [20] 38%
